Each structure is given as a SMILES string. Measured potencies and affinities stand elsewhere. Active and inactive are the calls of the source. No rule for the calls is given here.

The experiment is described as follows: Venezuelan equine encephalitis virus CPE inhibition in Vero cells, confirmatory stage (AID 2409). As to conditions: VEEV-infected Vero cells; series mostly up to 66.6 µM; CPE inhibition: at the top concentration.
For the compound `O=C(CSc1nc2ccccc2c(=O)n1-c1ccc(F)cc1F)Nc1ccc(N2CCOCC2)cc1`, the “CPE inhibition” value was -5.87% [at 134 µM] (inactive). Under `OC1c2c(F)cccc2N=C2CCCN21` (centres undefined) stands 0.79% [at 134 µM] (inactive); under `COc1cccc(-n2c(SCC(=O)Nc3ccc4c(c3)CCC4)nc3ccccc3c2=O)c1`, -32.3% (inactive).

For `O=C(CSc1nc2ccc(F)cc2c(=O)n1-c1ccccc1)Nc1ccc2c(c1)CCC2`, the “CPE inhibition” value was -96.1% [at 134 µM] (inactive).

For the compound `CC1CC(C)CN(C(=O)CSc2nc3ccccc3c(=O)n2-c2ccc(F)cc2)C1` (centres undefined), the “CPE inhibition” value is -17.1% (inactive).

As for `O=C(CSc1nc2ccccc2c(=O)n1-c1ccccc1)Nc1ccc2c(c1)CCC2`, the “CPE inhibition” value was -9.34% (inactive).

Turning to `O=c1c2c(F)cccc2nc2n1CCC2`, the “CPE inhibition” value was -5.78% (inactive). Under `O=c1c2cccc(Cl)c2nc2n1CCC2` stands -11.8% (inactive); under `O=c1c2cc(Br)ccc2nc2n1CC/C2=C/c1ccccc1`, -43.2% (inactive); under `COc1ccccc1NC(=O)CSc1nc2ccccc2c(=O)n1-c1ccc(F)cc1`, 15.2% (inactive). Under `O=C(CSc1nc2cccc(F)c2c(=O)n1-c1ccccc1)Nc1ccc2c(c1)CCC2` stands 19.4% [at 134 µM] (inactive). Take `COc1ccc(-c2csc(N(Cc3ccccc3)C(=O)c3ccccc3Cl)n2)cc1`: the “CPE inhibition” value is 16.8% (inactive).

For `OC1c2c(F)cccc2N=C2CCCCN21` (centres undefined), the “CPE inhibition” value was -13.1% [at 134 µM] (inactive). The same measure for `OC1c2cc(Br)ccc2N=C2CCCCCN21` (centres undefined): -33.9% [at 134 µM] (inactive); for `CC(=O)Nc1ccc2nc3n(c(=O)c2c1)CCC3`: -33.2% (inactive); for `OC1c2c(F)cccc2N=C2CCCCCN21` (centres undefined): -30.5% [at 134 µM] (inactive). Regarding `CC1(O)c2cc(Br)ccc2N=C2CCCN21` (centres undefined), the “CPE inhibition” value was -18% (inactive). Under `Cc1cc(OC(=O)c2c(F)cccc2F)n(Cc2ccccc2)n1` stands -10.9% [at 134 µM] (inactive). Under `O=c1c2cc(I)ccc2nc2n1CCC2` stands -48.4% (inactive).

The values are drawn from PubChem BioAssay AID2409 (Southern Research Specialized Biocontainment Screening …, 2010).
